# PubChem BioAssay (EPA / NIEHS)
# Results filed as inconclusive are left out. Calls of active or inactive are those of the source. How the source made its calls: active means hit-call score of the fitted dose curve at least 0.9, where 1 is the maximum; inconclusive means response in the unintended direction; inactive means score below 0.9.
# Test system: not listed separately
# Test: ACEA_AR_agonist_AUC_viability: ACEA Biosciences xCELLigence Real-Time Cell Analysis on Androgen Receptor Agonism for Viability (AID 2283775);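 on AC50: viability read 80 hours after compound addition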
# Summary of the method: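 22Rv1 cells; impedance growth kinetics; 8-pt 1:4 dilutions from 100 uM top final, ≤0.5% DMSO; n = 2; 80 h read; AUC viability, loss-of-signal vs DMSO.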
SMILES,outcome,AC50
CCOCCOCCOCCO,inactive,
CC1=CC(=O)CC(C)(C)C1,inactive,
C=CC(=C)CCC=C(C)C,inactive,
CC(=O)OCCC(C)C,inactive,
COc1ccc(/C=C/S(=O)(=O)NC(=O)c2ccc(C)cc2Cl)cc1,,16.3 µM (active)
O=C1CCCCCN1,inactive,
CCNc1ccccc1,inactive,
O=P(OC(CCl)CCl)(OC(CCl)CCl)OC(CCl)CCl,,31.8 µM (active)
Cc1c(-c2cccnc2)c2ccccc2n1CCCCC(=O)O,,24.1 µM (active)
C1N2CN3CN1CN(C2)C3,inactive,
O=C(NS(=O)(=O)/C=C/c1ccccc1)c1ccc(F)cc1Cl,,5.76 µM (active)
O=C(O)CCN(C1(C(=O)NO)CCCC1)S(=O)(=O)c1ccc(Oc2ccc(F)cc2)cc1,inactive,
CC(=O)c1ccc2c(c1)[C@H](NC(=O)c1ccc(F)cc1)[C@@H](O)C(C)(C)O2,inactive,
CC/C(=C\C(=N/O)C(N)=O)C(C)[N+](=O)[O-] (configuration not stated),inactive,
CN(C)c1ccc(Cc2ccc(N(C)C)cc2)cc1,,56.8 µM (active)
COc1ccc(-n2nc(C(F)F)cc2-c2ccc(S(C)=O)cc2)cc1 (configuration not stated),inactive,
CCCCC(CC)COC(=O)CCCCCCCCC(=O)OCC(CC)CCCC (configuration not stated),inactive,
Cc1ccc(C)c(O)c1,inactive,
CC(O)CN(CCN(CC(C)O)CC(C)O)CC(C)O (configuration not stated),inactive,
CC(C)=CCC/C(C)=C/CO,,33 µM (active)
CC[C@H]1OC(=O)[C@H](C)[C@@H](O[C@H]2C[C@@](C)(OC)[C@@H](O)[C@H](C)O2)[C@H](C)[C@@H](O[C@@H]2O[C@H](C)C[C@H](N(C)C)[C@H]2O)[C@](C)(O)C[C@@H](C)C(=O)[C@H](C)[C@@H](O)[C@]1(C)O,inactive,
CCCCCCCCCCCCCCCO,,78.9 µM (active)
Cc1ccc(N)cc1O,,89.7 µM (active)
C1=CCCC=CCCC=CCC1,inactive,
Oc1ccc2c(c1)-c1ccccc1C2,,50 µM (active)
O=C(O)CC(O)C(=O)O (configuration not stated),inactive,
O=C1OC(=O)C2C3C=CC(C3)C12 (configuration not stated),inactive,
Cc1[nH]cnc1C[C@H]1CCc2c(C)c3ccccc3n2C1=O,,44.5 µM (active)

# Test system: not listed separately
# Test: ACEA_AR_antagonist_AUC_viability: ACEA Biosciences xCELLigence Real-Time Cell Analysis on Androgen Receptor Antagonism for Viability (AID 2283776);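 further: area under impedance growth curve at 80 h after dosing as viability; hits lower the growth signal relative to DMSO meaning cytotoxicity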
# Summary of the method: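 22Rv1 human prostate cancer cells were seeded on electrode plates, monitored overnight, then exposed to eight 1:4 dilutions from 100 uM final. Impedance-based growth kinetics at 80 h gave an AUC viability endpoint normalized to DMSO.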
SMILES,outcome,AC50
C=CC(=C)CCC=C(C)C,inactive,
O=C1CCCCCN1,inactive,
CCNc1ccccc1,inactive,
O=P(OC(CCl)CCl)(OC(CCl)CCl)OC(CCl)CCl,,29.8 µM (active)
Cc1c(-c2cccnc2)c2ccccc2n1CCCCC(=O)O,,22.8 µM (active)
C1N2CN3CN1CN(C2)C3,inactive,
CN(C)c1ccc(Cc2ccc(N(C)C)cc2)cc1,,50 µM (active)
COc1ccc(-n2nc(C(F)F)cc2-c2ccc(S(C)=O)cc2)cc1 (configuration not stated),inactive,
Cc1ccc(C)c(O)c1,inactive,
CC(C)=CCC/C(C)=C/CO,,25.6 µM (active)
CCCCCCCCCCCCCCCO,,89.4 µM (active)
Cc1ccc(N)cc1O,,87.4 µM (active)
C1=CCCC=CCCC=CCC1,inactive,
Oc1ccc2c(c1)-c1ccccc1C2,,41.8 µM (active)
O=C1OC(=O)C2C3C=CC(C3)C12 (configuration not stated),inactive,
Cc1[nH]cnc1C[C@H]1CCc2c(C)c3ccccc3n2C1=O,,50.1 µM (active)

# Test system: not listed separately
# Test: ACEA_ER_AUC_viability: ACEA Biosciences xCELLigence Real-Time Cell Analysis on Estrogen Receptor Agonism for Viability (AID 2283782);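 further: hit means loss of impedance signal meaning reduced cell growth or viability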
# Summary of the method: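 Continuous-exposure impedance cell analysis uses T-47D cells in charcoal-stripped serum, eight 1:4 dilutions topping at 100 uM final, biological duplicate. Area under the growth curve at 80 h is fitted against DMSO baseline.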
SMILES,outcome,AC50
C=CC(=C)CCC=C(C)C,inactive,
CCNc1ccccc1,inactive,
O=P(OC(CCl)CCl)(OC(CCl)CCl)OC(CCl)CCl,inactive,
Cc1c(-c2cccnc2)c2ccccc2n1CCCCC(=O)O,,17.3 µM (active)
C1N2CN3CN1CN(C2)C3,inactive,
Cc1ccc(C)c(O)c1,inactive,
CCCCCCCCCCCCCCCO,inactive,
Cc1ccc(N)cc1O,inactive,
C1=CCCC=CCCC=CCC1,inactive,
Oc1ccc2c(c1)-c1ccccc1C2,,79.2 µM (active)

# Biological target: AR (gene 367) (UniProt P10275)
# Test: ACEA_AR_agonist_80hr: ACEA Biosciences xCELLigence Real-Time Cell Analysis on Androgen Receptor Agonism for Proliferation (AID 2283783);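 further: hits increase impedance growth signal above DMSO baseline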
# Summary of the method: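 Real-time cell-growth kinetics were recorded by electrode impedance in 22Rv1 cells exposed to test chemicals up to 100 uM final; the 80 h timepoint served as the readout, fitted upward relative to DMSO controls, in biological duplicate.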
# AR (gene 367), sequence (P10275 whole entry, looked up): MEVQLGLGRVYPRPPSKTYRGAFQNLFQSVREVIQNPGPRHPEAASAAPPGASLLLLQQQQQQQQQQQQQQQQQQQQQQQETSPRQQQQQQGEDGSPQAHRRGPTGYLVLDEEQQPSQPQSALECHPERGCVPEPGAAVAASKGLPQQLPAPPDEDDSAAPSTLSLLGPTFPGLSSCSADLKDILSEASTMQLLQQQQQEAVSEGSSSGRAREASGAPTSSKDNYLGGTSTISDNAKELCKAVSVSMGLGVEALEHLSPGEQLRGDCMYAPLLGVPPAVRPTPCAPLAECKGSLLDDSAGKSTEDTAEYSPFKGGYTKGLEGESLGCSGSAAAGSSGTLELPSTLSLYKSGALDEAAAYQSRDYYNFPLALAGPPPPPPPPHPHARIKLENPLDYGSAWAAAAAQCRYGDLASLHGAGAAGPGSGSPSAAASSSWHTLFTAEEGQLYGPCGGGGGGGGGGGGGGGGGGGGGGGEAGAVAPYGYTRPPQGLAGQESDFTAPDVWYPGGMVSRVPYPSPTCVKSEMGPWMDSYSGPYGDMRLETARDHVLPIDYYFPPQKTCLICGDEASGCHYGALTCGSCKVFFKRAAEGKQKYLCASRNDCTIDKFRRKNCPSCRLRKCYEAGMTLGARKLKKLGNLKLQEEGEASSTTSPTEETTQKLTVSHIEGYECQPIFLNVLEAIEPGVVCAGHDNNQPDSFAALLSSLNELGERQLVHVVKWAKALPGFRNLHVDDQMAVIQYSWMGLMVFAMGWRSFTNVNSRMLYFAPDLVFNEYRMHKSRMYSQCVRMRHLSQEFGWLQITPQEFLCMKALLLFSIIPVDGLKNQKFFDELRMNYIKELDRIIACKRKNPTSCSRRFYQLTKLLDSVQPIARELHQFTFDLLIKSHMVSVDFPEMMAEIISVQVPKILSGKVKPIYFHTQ
row,SMILES,outcome
1,C1N2CN3CN1CN(C2)C3,inactive
2,Cc1ccc(N)cc1O,inactive
3,Oc1ccc2c(c1)-c1ccccc1C2,inactive
